Experimental findings from PubChem BioAssay (NCATS) are described below.

Results filed as inconclusive are left out. Where a call stands in place of a potency, no number is given. Calls of active or inactive are those of the source. The call rests on the fitted dose curve; tested in HEK293 reporter line.
Potency means the concentration at half of the fitted maximal effect.

The nature of the experiment: qHTS for Inhibitors of the Functional Ribonucleoprotein Complex (vRNP) of Lassa (LASV) Arenavirus: Viability assay - alamar blue signal for LASV Primary Screen (AID 1347083). Further: nearly all actives have a fitted effect of over 80% in size. The note with it: cell viability, alamar blue fluorescence (LASV minigenome counter-screen); series mostly up to 57.5 µM. Background: Quantitative high-throughput screening tests each substance at several concentrations.
For the molecule `Cc1ccc(Cl)c(O)c1`, the Potency entry is “inactive”.

For the molecule `O=[N+]([O-])c1c(Cl)c(Cl)cc(Cl)c1Cl`, the Potency entry is “inactive”.

With `CC1=C(C(=O)O)N2C(=O)[C@@H](N)[C@H]2SC1`, the Potency entry is “inactive”.

On to `C=C1C[C@H]2[C@H]3CCC(=O)[C@@]3(C)CC[C@@H]2[C@@]2(C)C=CC(=O)C=C12`, for which the Potency result was “inactive”.

Regarding `Cc1nc(-c2ccc(-c3ccc(C(=O)N4CCc5cc6c(cc54)C4(CCN(C)CC4)CO6)cc3)c(C)c2)no1`, the Potency entry was “inactive”.

Take `O=C(O)COc1nc(Cl)c(Cl)cc1Cl`: the Potency entry is “inactive”.

Turning to `O=C(O)CNC(=O)c1c(O)c2ccccc2n(Cc2ccccc2)c1=O`, the Potency result was “inactive”.

In the case of `CCCC[N+]1(C)[C@H]2CC(OC(=O)[C@H](CO)c3ccccc3)C[C@H]1[C@H]1O[C@H]12` (stereo partly drawn), the Potency result was “inactive”.

In the case of `CC(O)=C(C#N)C(=O)Nc1cc(Br)ccc1Br`, the Potency result is “inactive”.

In the case of `Nc1ccc(Cl)cc1`, the Potency result was “inactive”.

Take `Fc1cc(Br)ccc1CBr`: the Potency result is “inactive”.

With `O=[N+]([O-])c1ncc[nH]1`, the Potency entry is “inactive”.

For `C[C@H]1CCCC=CC2C[C@H](O)C[C@@H]2[C@H](O)C=CC(=O)O1` (stereo partly drawn), the Potency is 24.3 nM (active).

With `Nc1ccc(Sc2ccc(N)cc2)cc1`, the Potency entry was “inactive”.

Regarding `C[C@]12COC(=O)C[C@@H]1CC[C@@H]1[C@H]2CC[C@@]2(C)[C@H]1CC[C@]2(C)O`, the Potency entry is “inactive”.

As to `C[C@H]([C@H](O)CCC(C)(C)O)[C@H]1CC[C@@]2(O)C3=CC(=O)[C@@H]4C[C@@H](O)[C@@H](O)C[C@]4(C)[C@@H]3CC[C@]12C`, the Potency entry was “inactive”.

Regarding `C[C@]12CCC(=O)C(O)=C1CC[C@@H]1[C@H]3CCC(=O)[C@@]3(C)CC[C@@H]12`, the Potency entry was “inactive”.

For `CC(=O)OCC1=C(C(=O)O)N2C(=O)[C@@H](N)[C@@H]2SC1`, the Potency entry was “inactive”.
